What was measured:
Test in all cases: DAPPL (digital affinity profiling via proximity ligation, sequencing); 10 mM Tris-HCl pH 7.5, 50 mM NaCl, 1 mM DTT, 4% glycerol, room temperature, 30 min; GST-TFs on glutathione beads, 16-mer random dsDNA library, 0.1% formaldehyde crosslink after washing; high values mean tight binding
Conditions in all cases: protein: recombinant; tags: N-terminal GST; dsDNA, one strand shown
[1] = target: T1, ERF (Homo sapiens, UniProt P50548 1-548)
T1 sequence: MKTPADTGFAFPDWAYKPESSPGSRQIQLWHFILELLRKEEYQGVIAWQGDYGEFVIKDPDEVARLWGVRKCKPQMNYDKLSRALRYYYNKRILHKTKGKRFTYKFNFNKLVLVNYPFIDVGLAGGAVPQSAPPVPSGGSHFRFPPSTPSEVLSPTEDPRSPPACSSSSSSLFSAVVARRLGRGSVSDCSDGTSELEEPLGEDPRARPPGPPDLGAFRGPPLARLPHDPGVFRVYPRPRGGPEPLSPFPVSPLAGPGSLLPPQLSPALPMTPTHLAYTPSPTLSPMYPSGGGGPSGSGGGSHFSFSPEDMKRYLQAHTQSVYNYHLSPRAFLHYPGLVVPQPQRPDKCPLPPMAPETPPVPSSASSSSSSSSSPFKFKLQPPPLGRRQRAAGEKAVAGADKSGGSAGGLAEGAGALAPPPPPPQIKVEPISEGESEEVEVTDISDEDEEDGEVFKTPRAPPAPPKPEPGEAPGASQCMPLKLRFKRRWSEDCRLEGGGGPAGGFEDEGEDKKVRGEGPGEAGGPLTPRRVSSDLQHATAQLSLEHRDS
Procedure, shortened: (§1)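 Pools were built from human transcription factors expressed in yeast as GST fusions, captured on glutathione beads and DNA-barcoded, along with a tag-only sample. Incubation with 200 nmole of a 16-mer random double-stranded DNA library lasted 30 min at room temperature in Tris/NaCl/DTT/glycerol buffer, and was followed by washing, 0.1% formaldehyde crosslinking, proximity ligation, PCR amplification and Illumina NextSeq500 sequencing. Binding signal is the quotient of each hexamer's read frequency for a factor and its frequency for the tag-only sample.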

[2] = target: T2, ETV3L (Homo sapiens, UniProt Q6ZN32 1-361)
T2 sequence: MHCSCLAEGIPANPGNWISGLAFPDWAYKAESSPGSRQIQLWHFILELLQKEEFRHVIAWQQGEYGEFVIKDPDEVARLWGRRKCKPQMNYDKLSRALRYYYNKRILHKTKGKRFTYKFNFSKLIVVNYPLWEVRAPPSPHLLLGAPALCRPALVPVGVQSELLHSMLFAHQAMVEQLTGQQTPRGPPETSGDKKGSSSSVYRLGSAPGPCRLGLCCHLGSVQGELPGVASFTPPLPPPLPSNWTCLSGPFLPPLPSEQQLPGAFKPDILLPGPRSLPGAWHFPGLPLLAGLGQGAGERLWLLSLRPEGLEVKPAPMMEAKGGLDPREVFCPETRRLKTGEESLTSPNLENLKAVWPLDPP
Procedure, shortened: as §1

[3] = target: T3, ETS2 (Homo sapiens, UniProt P15036 1-469)
T3 sequence: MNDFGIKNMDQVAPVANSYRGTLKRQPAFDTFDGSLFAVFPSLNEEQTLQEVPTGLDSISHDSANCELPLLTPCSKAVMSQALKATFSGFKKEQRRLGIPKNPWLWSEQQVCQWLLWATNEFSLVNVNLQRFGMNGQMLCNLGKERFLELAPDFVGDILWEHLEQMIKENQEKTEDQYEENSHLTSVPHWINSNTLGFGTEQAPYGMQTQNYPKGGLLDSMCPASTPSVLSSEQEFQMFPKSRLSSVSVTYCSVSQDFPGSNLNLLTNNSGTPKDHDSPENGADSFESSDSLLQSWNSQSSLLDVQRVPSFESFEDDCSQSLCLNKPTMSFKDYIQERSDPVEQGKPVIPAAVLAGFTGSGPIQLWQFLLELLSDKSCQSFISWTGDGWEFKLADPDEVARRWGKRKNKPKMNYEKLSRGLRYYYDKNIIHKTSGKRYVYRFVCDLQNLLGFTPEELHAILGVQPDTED
Procedure, shortened: as §1

[4] = target: T4, SPDEF (Homo sapiens, UniProt O95238 1-335)
T4 sequence: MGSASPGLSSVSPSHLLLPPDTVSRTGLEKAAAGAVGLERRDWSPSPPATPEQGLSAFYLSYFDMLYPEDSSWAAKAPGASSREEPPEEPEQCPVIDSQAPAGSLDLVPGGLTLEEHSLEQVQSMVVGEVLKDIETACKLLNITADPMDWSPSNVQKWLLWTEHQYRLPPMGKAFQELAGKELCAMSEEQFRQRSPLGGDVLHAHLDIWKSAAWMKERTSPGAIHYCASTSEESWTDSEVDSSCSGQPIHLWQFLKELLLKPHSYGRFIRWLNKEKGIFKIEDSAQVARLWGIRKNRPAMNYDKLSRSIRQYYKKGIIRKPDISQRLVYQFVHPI
Procedure, shortened: as §1

[5] = target: T5, ETV7 (Homo sapiens, UniProt Q9Y603 1-341)
T5 sequence: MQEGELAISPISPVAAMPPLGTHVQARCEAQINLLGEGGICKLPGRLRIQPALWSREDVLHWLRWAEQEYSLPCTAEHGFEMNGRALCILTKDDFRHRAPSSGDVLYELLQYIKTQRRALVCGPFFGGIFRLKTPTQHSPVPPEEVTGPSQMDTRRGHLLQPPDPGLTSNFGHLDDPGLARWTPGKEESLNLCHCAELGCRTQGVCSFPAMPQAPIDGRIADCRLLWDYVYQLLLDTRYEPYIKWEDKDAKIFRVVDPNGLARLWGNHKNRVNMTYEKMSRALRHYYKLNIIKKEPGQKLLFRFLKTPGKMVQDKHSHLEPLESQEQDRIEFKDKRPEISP
Procedure, shortened: as §1

[6] = target: T6, ELF5 (Homo sapiens, UniProt Q9UKW6-2 1-255)
T6 sequence: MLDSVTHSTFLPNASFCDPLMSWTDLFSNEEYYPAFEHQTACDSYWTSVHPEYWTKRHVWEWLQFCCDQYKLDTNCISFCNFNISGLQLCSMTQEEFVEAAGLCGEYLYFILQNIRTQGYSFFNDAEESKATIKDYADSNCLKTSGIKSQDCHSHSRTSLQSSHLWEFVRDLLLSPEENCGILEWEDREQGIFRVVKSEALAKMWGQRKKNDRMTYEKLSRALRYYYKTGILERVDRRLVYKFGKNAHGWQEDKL
Procedure, shortened: as §1

[7] = target: T7, ETV3 (Homo sapiens, UniProt P41162-2 1-143)
T7 sequence: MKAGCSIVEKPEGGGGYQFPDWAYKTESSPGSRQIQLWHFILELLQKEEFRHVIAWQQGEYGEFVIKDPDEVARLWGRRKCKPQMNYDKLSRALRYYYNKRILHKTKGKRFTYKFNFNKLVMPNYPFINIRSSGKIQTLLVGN
Procedure, shortened: as §1

[8] = target: ETV6 (Homo sapiens, UniProt P41212 1-452)
Procedure, shortened: as §1

Sequence of ETV6 (P41212 whole entry): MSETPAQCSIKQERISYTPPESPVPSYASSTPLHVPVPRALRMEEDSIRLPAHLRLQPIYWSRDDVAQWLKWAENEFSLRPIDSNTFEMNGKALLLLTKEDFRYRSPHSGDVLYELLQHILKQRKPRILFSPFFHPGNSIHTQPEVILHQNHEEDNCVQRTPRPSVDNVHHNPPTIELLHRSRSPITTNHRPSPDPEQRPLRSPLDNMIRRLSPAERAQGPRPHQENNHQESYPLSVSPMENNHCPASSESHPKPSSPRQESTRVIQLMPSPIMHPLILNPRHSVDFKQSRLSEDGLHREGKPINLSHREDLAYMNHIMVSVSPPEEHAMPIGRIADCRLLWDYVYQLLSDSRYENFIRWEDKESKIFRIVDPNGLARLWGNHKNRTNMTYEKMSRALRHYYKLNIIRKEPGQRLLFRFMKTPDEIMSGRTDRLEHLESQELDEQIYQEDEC

| Sequence | binding signal [1] | binding signal [2] | binding signal [3] | binding signal [4] | binding signal [5] | binding signal [6] | binding signal [7] | binding signal [8] |
| --- | --- | --- | --- | --- | --- | --- | --- | --- |
| CGCTTA | 1.31 fold enrichment (6-mer frequency, TF over GST control) | 1.3 fold enrichment (6-mer frequency, TF over GST control) | 1.25 fold enrichment (6-mer frequency, TF over GST control) | 1.3 fold enrichment (6-mer frequency, TF over GST control) | 1.31 fold enrichment (6-mer frequency, TF over GST control) | 1.19 fold enrichment (6-mer frequency, TF over GST control) | 1.34 fold enrichment (6-mer frequency, TF over GST control) | 1.11 fold enrichment (6-mer frequency, TF over GST control) |
| ACCCAC | 1.2 fold enrichment (6-mer frequency, TF over GST control) | 1.02 fold enrichment (6-mer frequency, TF over GST control) | 1.15 fold enrichment (6-mer frequency, TF over GST control) | 1.21 fold enrichment (6-mer frequency, TF over GST control) | 1.18 fold enrichment (6-mer frequency, TF over GST control) | 1.19 fold enrichment (6-mer frequency, TF over GST control) | 1.13 fold enrichment (6-mer frequency, TF over GST control) | 1.2 fold enrichment (6-mer frequency, TF over GST control) |
| TTTGTC | 1.23 fold enrichment (6-mer frequency, TF over GST control) | 1.32 fold enrichment (6-mer frequency, TF over GST control) | 1.24 fold enrichment (6-mer frequency, TF over GST control) | 1.14 fold enrichment (6-mer frequency, TF over GST control) | 1.35 fold enrichment (6-mer frequency, TF over GST control) | 1.22 fold enrichment (6-mer frequency, TF over GST control) | 1.29 fold enrichment (6-mer frequency, TF over GST control) | 1.17 fold enrichment (6-mer frequency, TF over GST control) |
| TGTTTG | 1.4 fold enrichment (6-mer frequency, TF over GST control) | 1.35 fold enrichment (6-mer frequency, TF over GST control) | 1.32 fold enrichment (6-mer frequency, TF over GST control) | 1.25 fold enrichment (6-mer frequency, TF over GST control) | 1.39 fold enrichment (6-mer frequency, TF over GST control) | 1.29 fold enrichment (6-mer frequency, TF over GST control) | 1.35 fold enrichment (6-mer frequency, TF over GST control) | 1.41 fold enrichment (6-mer frequency, TF over GST control) |
| TAAACA | 1.31 fold enrichment (6-mer frequency, TF over GST control) | 1.25 fold enrichment (6-mer frequency, TF over GST control) | 1.27 fold enrichment (6-mer frequency, TF over GST control) | 1.27 fold enrichment (6-mer frequency, TF over GST control) | 1.24 fold enrichment (6-mer frequency, TF over GST control) | 1.22 fold enrichment (6-mer frequency, TF over GST control) | 1.25 fold enrichment (6-mer frequency, TF over GST control) | 1.25 fold enrichment (6-mer frequency, TF over GST control) |
| TTGCTG | 1.28 fold enrichment (6-mer frequency, TF over GST control) | 1.26 fold enrichment (6-mer frequency, TF over GST control) | 1.21 fold enrichment (6-mer frequency, TF over GST control) | 1.18 fold enrichment (6-mer frequency, TF over GST control) | 1.37 fold enrichment (6-mer frequency, TF over GST control) | 1.14 fold enrichment (6-mer frequency, TF over GST control) | 1.23 fold enrichment (6-mer frequency, TF over GST control) | 1.13 fold enrichment (6-mer frequency, TF over GST control) |
| TGATTC | 1.07 fold enrichment (6-mer frequency, TF over GST control) | 1.09 fold enrichment (6-mer frequency, TF over GST control) | 1.06 fold enrichment (6-mer frequency, TF over GST control) | 1.04 fold enrichment (6-mer frequency, TF over GST control) | 1.13 fold enrichment (6-mer frequency, TF over GST control) | 1.03 fold enrichment (6-mer frequency, TF over GST control) | 1.15 fold enrichment (6-mer frequency, TF over GST control) | 1.06 fold enrichment (6-mer frequency, TF over GST control) |
| TCTGGT | 1.34 fold enrichment (6-mer frequency, TF over GST control) | 1.26 fold enrichment (6-mer frequency, TF over GST control) | 1.16 fold enrichment (6-mer frequency, TF over GST control) | 1.28 fold enrichment (6-mer frequency, TF over GST control) | 1.35 fold enrichment (6-mer frequency, TF over GST control) | 1.26 fold enrichment (6-mer frequency, TF over GST control) | 1.29 fold enrichment (6-mer frequency, TF over GST control) | 1.17 fold enrichment (6-mer frequency, TF over GST control) |
| TCGATG | 1.08 fold enrichment (6-mer frequency, TF over GST control) | 1.15 fold enrichment (6-mer frequency, TF over GST control) | 1.03 fold enrichment (6-mer frequency, TF over GST control) | 1.07 fold enrichment (6-mer frequency, TF over GST control) | 1.17 fold enrichment (6-mer frequency, TF over GST control) | 1.07 fold enrichment (6-mer frequency, TF over GST control) | 1.1 fold enrichment (6-mer frequency, TF over GST control) | 1.09 fold enrichment (6-mer frequency, TF over GST control) |
